This note sets out measurements from PubChem BioAssay AID463173 (ICCB-Longwood Screening Facility, Harvard Medical School, 2010).

The structures appear in SMILES notation. About 4,300 (8.3%) of roughly 52,000 compounds were called active. The sample holds actives, similar compounds and a random draw of the others, so the mix is not that of the screen. Values without a mark were called inactive. Cut-off read from the data, not from the text of the source: active = survival mostly below about 52% (no sharp cut-off); inactive = mostly above about 56%.

This assay relates to DeltatarO mutant. In words: growth inhibition of S. aureus wild type versus tarO mutant, primary screen, teichoic acid synthesis inhibitors, RN4220, OD600 (AID 463173). As to conditions: OD600, 18 h, active compounds read low, screened at 18.75 µg/mL (by protocol).
On to `Cc1ccc(CNC(=O)CSc2nc3ccccc3nc2Cc2ccc(C)cc2)cc1`, for which the survival was 71%.
With `CCN(C(=O)Cn1cnc2c1c(=O)n(C)c(=O)n2C)c1ccccc1C` the figure was 87%; with `CCCNC(=O)CSc1c2c(nc3ccc(Cl)cc13)CCCC2`, 62%.
With `CCc1ccccc1NC(=O)C(Cc1cccc(OC)c1)c1nn[nH]n1` (stereo not drawn) the figure was 54%.
For `CCOc1ccc(CCNC(=O)Cn2nnc(-c3ccc(OC)c(OC)c3)n2)cc1OCC`, the survival was 65%.
With `Cc1ccccc1CSc1nc2ccsc2c(=O)n1CCC(C)C` the figure was 68%; with `CCCCNc1nc(Oc2ccc(OCCC)nn2)nc(N(C)C)n1`, 84%.
With `CCc1ccc(NCc2cc3cc4c(cc3n(CC(=O)Nc3ccccc3Cl)c2=O)OCO4)cc1` the figure was 73%; with `Cc1ccc(C(=O)NCC(c2ccco2)S(=O)(=O)c2ccc(Cl)cc2)cc1C` (stereo not drawn), 55%.
Next, `Cc1ccc(-n2ncc(C(=O)NCCCN3CCCCC3)c2C2CCN(C(=O)OC(C)(C)C)CC2)c(C)c1`: 46% (active).
As to `CC1Cc2ccccc2N1C(=O)CSc1nnc(-c2ccccc2Cl)o1` (stereo not drawn), the survival is 49% (active).
Consider `CCOC(=O)C1CCN(C(=O)Cn2ncc3c([nH]c4ccccc43)c2=O)CC1`, for which the survival is 25% (active).
With `COc1ccc(-c2cc(C(=O)Oc3cccc(C)c3)c3cc(C)ccc3n2)cc1` the figure was 13% (active); with `Cc1ccc(Cn2nnc3c(=O)[nH]c(C4CCCN(C(=O)c5ccco5)C4)nc32)cc1` (stereo not drawn), 91%; with `COc1ccccc1-c1nn(CCC(=O)Nc2cccc(C(C)=O)c2)c2nc(C)cc(C)c12`, 69%.
With `Cc1cc2oc(C(=O)Nc3sc4c(c3C(=O)NCC3CCCO3)CCCC4)cc(=O)c2cc1C` (stereo not drawn) the figure was 47% (active); with `COc1cc(NC(=O)CCn2c(=O)oc3ccccc32)cc(OC)c1OC`, 62%; with `O=C(O)CCC(=O)N1CCN(Cc2ccc3c(c2)OCO3)CC1`, 75%.
Next, `Cc1ccccc1NC(=O)c1c(NC(=O)c2ccccc2F)sc2c1CCC(C)C2` (stereo not drawn): 63%; `Cc1ccc(C)c(Cn2cc(CCC(=O)NC3CCCCC3)c3ccccc32)c1`: 86%; `CCCN1C(=O)C(Cc2nc3ccccc3c(=O)n2-c2ccccc2)c2cc(C)ccc21` (stereo not drawn): 68%.
With `Cc1ccc(C)c(NC(=O)C2CCN(c3nn4c(=O)cc(C)nc4s3)CC2)c1`, the survival is 106%.
As for `CCn1c(=O)cc(SCC(=O)NCc2cccc(Cl)c2)c2ccccc21`, the survival is 38% (active).
Next, `COc1ccc(CC(=O)Nc2ccc(-c3nc4ccccc4s3)c(C)c2)cc1`: 69%; `Cc1ccc(-c2cnc(NCc3ccc(C(C)C)cc3)n2C)cc1`: -4% (active); `COc1ccccc1CC(=O)Nc1ccc2nc(Nc3cccc(Cl)c3)cc(C)c2c1`: 144%.
Next, `O=c1c(=O)n(Cc2c(F)cccc2Cl)ccn1Cc1ccccc1`: 82%; `COC(=O)c1ccc2c(c1)N(CC(=O)Nc1cccc(Cl)c1C)C(=O)c1ccccc1S2`: 74%; `CCS(=O)(=O)c1ncc(N(Cc2ccco2)Cc2sccc2C)c(C(=O)Nc2ccc(C)cc2C)n1`: 53% (active).
With `COc1ccc(C(=O)N(Cc2ccc(N(C)C)cc2)CC2CCCO2)cc1` (stereo not drawn) the figure was 63%; with `O=C(CSc1nc(-c2ccccc2)nc2c1CCCC2)c1ccc(F)cc1`, 83%; with `CCOc1ccc(-n2c(SCC(=O)N3CCCCCC3)nc3c([nH]c4ccccc43)c2=O)cc1`, 106%.
With `CCc1ccccc1N1CC(c2nc3ccccc3n2CC(C)C)CC1=O` (stereo not drawn), the survival is 78%.
Take `COc1ccc(-n2c(=O)c3c4c(sc3n(Cc3ccccc3C)c2=O)CCCC4)c(OC)c1`: the survival is 64%.
Next, `Nc1ccc(Oc2ccc(C(=O)O)c(C(=O)O)c2)cc1`: 98%; `CCOc1ccc(-n2ccnc2SCC(=O)Nc2cccc3ccccc23)cc1`: 68%; `CCCc1nc2ccccc2n2c(-c3cccc(C)c3)c3c(=O)n(C)c(=O)n(C)c3c12`: 67%.
`Cc1nc(-c2ccc(C)c(N3CCN(C(=O)Nc4ccc(Br)cc4)CC3)c2)no1`: the survival is 17% (active).
With `CC1CCCCN1Cc1c(O)ccc2c(=O)c(-c3ccccc3Cl)c(C(F)(F)F)oc12` (stereo not drawn) the figure was 55%; with `CN(C)c1ccc(NC(=O)CC(NCc2cccnc2)C(=O)O)cc1` (stereo not drawn), 76%.
Next, `CCN1CCN(CCCNC(=O)c2ccc3nc(Cc4ccccc4)oc3c2)CC1`: 105%.
Next, `COc1ccc(-c2nn3c(-c4ccc(OC)cc4)nnc3c3ccccc23)cc1`: 102%.
`COc1ccc(C)cc1NC(=O)c1c(C(=O)Nc2cccc(C)c2C)sc2nc(C)cc(=O)n12`: the survival is 61% (active).
With `O=C(Nc1ccc(F)cc1)C1CCN(S(=O)(=O)c2ccc3c(c2)CCCN3C(=O)C2CCC2)CC1` the figure was 73%.
Next, `CCn1c(=O)cc(OCC(=O)N2CCN(c3ccc(OC)cc3)CC2)c2ccccc21`: 71%; `O=C(CSc1cn(CCNC(=O)c2c(F)cccc2F)c2ccccc12)Nc1ccccc1F`: 55%.
Next, `Cc1cccc(-n2c(SCC(=O)Nc3ccc(C)c(C)c3)nc3n[nH]c(C)c3c2=N)c1`: 87%; `O=C(c1cn(CCOc2ccc(Cl)cc2)c2ccccc12)C1CCCCC1`: 14% (active); `Cc1ccc(/C=C/c2onc(C)c2S(=O)(=O)N2CCC(C(=O)Nc3ccccc3C(F)(F)F)CC2)cc1`: 75%.
Take `Cc1cccc(N(CC(O)Cn2c3ccccc3c3ccccc32)S(=O)(=O)c2ccc(F)cc2)c1` (stereo not drawn): the survival was 58%.
With `COc1ccc(/C=C/c2nc(C#N)c(N3CCC(C)CC3)o2)cc1OC` the figure was 81%.
With `CCc1ccccc1NS(=O)(=O)c1cc(Br)cc2c1N(C(=O)C1CC1)CC2` the figure was 52% (active); with `Cc1cc(C)n2nc(C(=O)N/N=C/c3ccncc3)nc2n1`, 76%.
Next, `CCOc1ccc2c(c1)c(=O)c(S(=O)(=O)c1ccccc1)cn2CC(=O)Nc1ccccc1OC`: 70%; `Cc1ccc(-n2nc(CO)c(C(=O)NCCc3ccccc3)n2)cc1C`: 111%; `Nc1nonc1C(=O)NCCNCc1cccc(Cl)c1Cl`: 65%.
Take `COc1ccc(CCNC(=O)c2cc3sccc3n2Cc2ccc(Cl)cc2)cc1OC`: the survival was 88%.
Turning to `COc1cc(OC)cc(C(=O)Nc2ccc3oc(-c4cccc5c(Br)cccc45)nc3c2)c1`, the survival was 60%.
